Source: PubChem BioAssay (NCATS)
Inconclusive results are not listed. Calls of active or inactive are those of the source. The call rests on the fitted dose curve; in most records, active means well fitted curve in the direction sought with a large enough effect; inconclusive means small, poorly fitted or top-dose-only effect, or another doubt; inactive means no such curve, though single readings can be large; an effect the other way counts as inactive or inconclusive.

What was measured:
[1] = qHTS of pediatric cancer cell lines to identify multiple opportunities for drug repurposing: Primary screen for OHS-50 cells (AID 1347103); further: nearly all actives have a fitted effect of over 40% in size; further: potency means the concentration at half of the fitted maximal effect;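 on activity change, negative = cytotoxic: plate controls were DMSO neutral control for no effect and bortezomib positive control for full effect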
How it was run: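 Cells (500-1,000/well) rested 5 h, then received compounds for 48 h; metabolically active cells were measured by CellTiter-Glo luminescence. Final concentrations spanned up to 46 µM (MIPE, 11-point) or 0.59 nM-46 µM (NPC, 8-point) in primary screens, 11-point in follow-ups.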

[2] = qHTS of pediatric cancer cell lines to identify multiple opportunities for drug repurposing: Primary screen for RD cells (AID 1347104); further: nearly all actives have a fitted effect of over 55% in size; further: potency means the concentration at half of the fitted maximal effect;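 on activity change, negative = cytotoxic: plate controls were DMSO for no effect and bortezomib for full effect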
How it was run: (§1)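 Primary screen of approved and investigational compounds on cells in growth media at 37 degrees C, 5% CO2. MIPE set at 11-point and NPC set at 8-point dilutions; viability scored by ATP-based luminescence at 48 hours.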

[3] = qHTS of pediatric cancer cell lines to identify multiple opportunities for drug repurposing: Primary screen for MG 63 (6-TG R) cells (AID 1347105); further: nearly all actives have a fitted effect of over 50% in size; further: potency means the concentration at half of the fitted maximal effect; on activity change, negative = cytotoxic: on the % scale 0 is the no-effect control and ±100 the full control effect
How it was run: as §1

[4] = qHTS of pediatric cancer cell lines to identify multiple opportunities for drug repurposing: Primary screen for control Hh wild type fibroblast cells (AID 1347106);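 further: series mostly up to about 46 µM; on the % scale 0 is the no-effect control and ±100 the full control effect; a drop in luminescence marks cytotoxicity and a rise apparent proliferation; nearly all actives have a fitted effect of over 55% in size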
How it was run: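 Cells (500-1,000/well) in growth media were settled 5 h at 37 degrees C, then given compounds for 48 h. Viability was read as CellTiter-Glo luminescence. Primary runs used MIPE at 11 points (0.78 nM-46 µM) and NPC at 8 points (0.59 nM-46 µM); follow-ups used 11 points.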

[5] = qHTS of pediatric cancer cell lines to identify multiple opportunities for drug repurposing: Primary screen for Rh30 cells (AID 1347107); further: series mostly up to about 46 µM; on the % scale 0 is the no-effect control and ±100 the full control effect; nearly all actives have a fitted effect of over 75% in size
How it was run: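 Viability after 48 h compound treatment at 37C, 500-1,000 cells/well, read as ATP luminescence with CellTiter-Glo. Primary screens used 11-point (MIPE, 0.78 nM-46 µM) or 8-point (NPC, 0.59 nM-46 µM) final concentrations; follow-up screens used 11-point dilutions.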

[6] = qHTS of pediatric cancer cell lines to identify multiple opportunities for drug repurposing: Primary screen for Rh41 cells (AID 1347108);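 further: series mostly up to about 46 µM; luminescence drop marks cytotoxic hits; nearly all actives have a fitted effect of over 70% in size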
How it was run: as §1

CO[C@@]1(NC(=O)CSCC#N)C(=O)N2C(C(=O)O)=C(CSc3nnnn3C)CS[C@@H]21
inactive: Potency [1] | Potency [2] | Potency [3] | outcome [4] | Potency [5] | Potency [6]

CCN(Cc1ccncc1)C(=O)C(CO)c1ccccc1 (centres undefined)
inactive: Potency [1] | Potency [2] | Potency [3] | outcome [4] | Potency [5] | Potency [6]

O=C(O)CCCCCCCC(=O)O
inactive: Potency [1] | Potency [2] | Potency [3] | outcome [4] | Potency [5] | Potency [6]

CCN(CC)CCNC(=O)c1cc(S(C)(=O)=O)ccc1OC
inactive: Potency [1] | Potency [2] | Potency [3] | outcome [4] | Potency [5] | Potency [6]

NC1=NCC2c3ccccc3Cc3ccccc3N12 (centres undefined)
inactive: Potency [1] | Potency [2] | Potency [3] | outcome [4] | Potency [5] | Potency [6]

CNC1(C)C2CCC(C2)C1(C)C (centres undefined)
inactive: Potency [1] | Potency [2] | Potency [3] | outcome [4] | Potency [5] | Potency [6]

O=C(CCNNC(=O)c1ccncc1)NCc1ccccc1
inactive: Potency [1] | Potency [2] | Potency [3] | outcome [4] | Potency [5] | Potency [6]

CC[N+](C)(C)c1cccc(O)c1
inactive: Potency [1] | Potency [2] | Potency [3] | outcome [4] | Potency [5] | Potency [6]

Cc1ccc(=O)n(-c2ccccc2)c1
inactive: Potency [1] | Potency [2] | Potency [3] | outcome [4] | Potency [5] | Potency [6]

COCC(=O)O[C@]1(CCN(C)CCCc2nc3ccccc3[nH]2)CCc2cc(F)ccc2[C@@H]1C(C)C
inactive: outcome [4]
active: Potency [1] 21.9 µM | Potency [2] 26.6 µM | Potency [3] 21.1 µM

CCn1cc(C(=O)O)c(=O)c2cc3c(cc21)OCO3
inactive: Potency [1] | Potency [2] | Potency [3] | outcome [4] | Potency [5] | Potency [6]

O=C(O)CN(CCOCCOCCN(CC(=O)O)CC(=O)O)CC(=O)O
inactive: activity change, negative = cytotoxic [1] 12.9% [at 0.73 µM] | activity change, negative = cytotoxic [2] 10.3% [at 0.597 µM] | activity change, negative = cytotoxic [3] -8.72% [at 0.597 µM] | activity change, negative = cytotoxic [4] 5.93% [at 0.597 µM] | activity change, negative = cytotoxic [5] 25.4% [at 0.597 µM] | activity change, negative = cytotoxic [6] 18.7% [at 0.597 µM]

C[N+](C)(C)CCOC(N)=O
inactive: Potency [1] | Potency [2] | Potency [3] | outcome [4] | Potency [5] | Potency [6]

CSc1ccc(C(=O)c2[nH]c(=O)[nH]c2C)cc1
inactive: Potency [1] | Potency [2] | Potency [3] | outcome [4] | Potency [5] | Potency [6]

CC(C)(Oc1ccc(CCNC(=O)c2ccc(Cl)cc2)cc1)C(=O)O
inactive: Potency [1] | Potency [2] | Potency [3] | outcome [4] | Potency [5] | Potency [6]

COc1ccc([C@@H]2Sc3ccccc3N(CCN(C)C)C(=O)[C@@H]2OC(C)=O)cc1
inactive: Potency [1] | Potency [2] | Potency [3] | outcome [4] | Potency [5] | Potency [6]

Brc1c(NC2=NCCN2)ccc2nccnc12
inactive: Potency [1] | Potency [2] | Potency [3] | outcome [4] | Potency [5] | Potency [6]

C[C@@H](O)[C@H]1C(=O)N2C(C(=O)O)=C(SCCN=CN)C[C@H]12
inactive: Potency [1] | Potency [2] | Potency [3] | outcome [4] | Potency [5] | Potency [6]

CCCN(CCC)CCc1cccc2c1CC(=O)N2
inactive: Potency [1] | Potency [2] | Potency [3] | outcome [4] | Potency [5] | Potency [6]

O=C1CC2(CCCC2)CC(=O)N1CCCCN1CCN(c2ncccn2)CC1
inactive: Potency [1] | Potency [2] | Potency [3] | outcome [4] | Potency [5] | Potency [6]

COc1cc(Cc2cnc(N)nc2N)cc(OC)c1OC
inactive: Potency [1] | Potency [2] | Potency [3] | outcome [4] | Potency [5] | Potency [6]

CN(C(=O)CCCOc1ccc2[nH]c(=O)ccc2c1)C1CCCCC1
inactive: Potency [2] | Potency [3] | outcome [4] | Potency [5]
active: Potency [1] 21.9 µM

CCN(CC)CCNC(=O)c1ccc(NC(C)=O)cc1
inactive: Potency [1] | Potency [2] | Potency [3] | outcome [4] | Potency [5] | Potency [6]

CN(C)CCOC(=O)COc1ccc(Cl)cc1
inactive: Potency [1] | Potency [2] | Potency [3] | outcome [4] | Potency [5] | Potency [6]

Cc1cccc(C)c1NC(=O)C(C)N (centres undefined)
inactive: Potency [1] | Potency [2] | Potency [3] | outcome [4] | Potency [5] | Potency [6]

C[C@H](CS)C(=O)N1CCC[C@H]1C(=O)O
inactive: Potency [1] | Potency [2] | Potency [3] | outcome [4] | Potency [5] | Potency [6]

CCN1CCC[C@H]1CNC(=O)c1c(O)c(Cl)cc(Cl)c1OC
inactive: Potency [1] | Potency [2] | Potency [3] | outcome [4] | Potency [5] | Potency [6]

CCO/C([O-])=N/c1c[n+](N2CCOCC2)no1
inactive: Potency [1] | Potency [2] | Potency [3] | outcome [4] | Potency [5] | Potency [6]

CN1C(=O)CC[C@H]1c1cccnc1
inactive: Potency [1] | Potency [2] | Potency [3] | outcome [4] | Potency [5] | Potency [6]

CC(=O)Nc1nnc(S(N)(=O)=O)s1
inactive: Potency [1] | Potency [2] | Potency [3] | outcome [4] | Potency [5] | Potency [6]

CN(C)[C@@H]1C(=O)C(C(N)=O)=C(O)[C@@]2(O)C(=O)C3=C(O)c4c(O)ccc(Cl)c4[C@@H](O)[C@H]3C[C@@H]12
inactive: Potency [1] | Potency [2] | Potency [3] | outcome [4] | Potency [5] | Potency [6]

NC(=Nc1ccccc1)Nc1ccccc1
inactive: Potency [1] | Potency [2] | Potency [3] | outcome [4] | Potency [5] | Potency [6]

Cc1ccc(S(=O)(=O)NC(=O)NN2CCCCCC2)cc1
inactive: Potency [1] | Potency [2] | Potency [3] | outcome [4] | Potency [5] | Potency [6]

CCc1c(C)[nH]c2c1C(=O)C(CN1CCOCC1)CC2 (centres undefined)
inactive: Potency [1] | Potency [2] | Potency [3] | outcome [4] | Potency [5] | Potency [6]

CC(C)NCC(O)c1cc(O)cc(O)c1 (centres undefined)
inactive: Potency [1] | Potency [2] | Potency [3] | outcome [4] | Potency [5] | Potency [6]

CN1CCN(CC(=O)N2c3ccccc3C(=O)Nc3cccnc32)CC1
inactive: activity change, negative = cytotoxic [1] 7.59% [at 6.18 µM] | activity change, negative = cytotoxic [2] 6.71% [at 4.84 µM] | activity change, negative = cytotoxic [3] 3.64% [at 4.84 µM] | activity change, negative = cytotoxic [4] 2.83% [at 4.84 µM] | activity change, negative = cytotoxic [5] 18% [at 4.84 µM] | activity change, negative = cytotoxic [6] 19.3% [at 4.84 µM]

Cc1nc2c([nH]1)c(=O)n(C)c(=O)n2Cc1ccco1
inactive: Potency [1] | Potency [2] | Potency [3] | outcome [4] | Potency [5] | Potency [6]

NC(=O)c1ncn([C@@H]2O[C@H](CO)[C@@H](O)[C@H]2O)c1O
inactive: Potency [1] | Potency [2] | Potency [3] | outcome [4] | Potency [5] | Potency [6]

CC(C)NNC(=O)c1ccncc1
inactive: Potency [1] | Potency [2] | Potency [3] | outcome [4] | Potency [5] | Potency [6]

CCCNC(C)C(=O)Nc1ccccc1C (centres undefined)
inactive: Potency [1] | Potency [2] | Potency [3] | outcome [4] | Potency [5] | Potency [6]

N[C@@H](COP(=O)(O)O)C(=O)O
inactive: Potency [1] | Potency [2] | Potency [3] | outcome [4] | Potency [5] | Potency [6]

CN=C(NC#N)NCCSCc1nc[nH]c1C
inactive: Potency [1] | Potency [2] | Potency [3] | outcome [4] | Potency [5] | Potency [6]

COC(=O)[C@@H](N)Cc1ccc(O)c(O)c1
inactive: Potency [1] | Potency [2] | Potency [3] | outcome [4] | Potency [5] | Potency [6]

C[N+](C)(C)CCCCCCCCCC[N+](C)(C)C
inactive: Potency [1] | Potency [2] | Potency [3] | outcome [4] | Potency [5] | Potency [6]

CCCOc1ccccc1-c1nc2n[nH]nc2c(=O)[nH]1
inactive: Potency [1] | Potency [2] | Potency [3] | outcome [4] | Potency [5] | Potency [6]

O=C(O)CP(=O)(O)O
inactive: Potency [1] | Potency [2] | Potency [3] | outcome [4] | Potency [5] | Potency [6]

CC(=O)OCC1=C(C(=O)O)N2C(=O)[C@@H](NC(=O)Cc3cccs3)[C@H]2SC1
inactive: Potency [1] | Potency [2] | Potency [3] | outcome [4] | Potency [5] | Potency [6]

CC1=C(C)C(=O)C(CCCCC#CCCCC#CCO)=C(C)C1=O
inactive: Potency [2] | Potency [3] | outcome [4] | Potency [5] | Potency [6]
active: Potency [1] 21.9 µM

CCOC(=O)c1cnc2c(cnn2CC)c1NN=C(C)C
inactive: Potency [1] | Potency [2] | Potency [3] | outcome [4] | Potency [5] | Potency [6]

CCCCNc1c(C(=O)OCC)c(C)nc2c1cnn2CC
active: Potency [1] 34.7 µM
inactive: Potency [2] | Potency [3] | outcome [4] | Potency [5] | Potency [6]

O=c1[nH]c(=O)n([C@H]2C[C@H](O)[C@@H](CO)O2)cc1Br
inactive: Potency [1] | Potency [2] | Potency [3] | outcome [4] | Potency [5] | Potency [6]

CCn1ccnc1CC1COc2ccccc2O1 (centres undefined)
inactive: Potency [1] | Potency [2] | Potency [3] | outcome [4] | Potency [5] | Potency [6]

CCn1nc(C(=O)O)c(=O)c2cc3c(cc21)OCO3
inactive: Potency [1] | Potency [2] | Potency [3] | outcome [4] | Potency [5] | Potency [6]

COc1ccc(CN(CCN(C)C)c2ccccn2)cc1
inactive: Potency [1] | Potency [2] | Potency [3] | outcome [4] | Potency [5] | Potency [6]

CC(=O)Oc1cc(C(C)C)c(OCCN(C)C)cc1C
inactive: Potency [1] | Potency [2] | Potency [3] | outcome [4] | Potency [5] | Potency [6]

Cc1nnc(SCC2=C(C(=O)O)N3C(=O)[C@@H](NC(=O)Cn4cnnn4)[C@H]3SC2)s1
inactive: Potency [1] | Potency [2] | Potency [3] | outcome [4] | Potency [5] | Potency [6]

CCCCCN(CCCCC)C(=O)C(CCC(=O)O)NC(=O)c1ccc(Cl)c(Cl)c1 (centres undefined)
inactive: Potency [1] | Potency [2] | Potency [3] | outcome [4] | Potency [5] | Potency [6]
